Bioassay records (PubChem BioAssay)
Tau fibril FP = qHTS for Inhibitors of Tau Fibril Formation, Fluorescence Polarization. K18 P301L tau heparin fibrillization, Alexa594 FP, 6 h. Potency, µM (doses to about 57.7 µM), for inactives: at the highest dose activity, negative = inhibition, usual class: inhibitors. 280,000 tested, 0.39% active. AID 1468, 2008; further: potency means the concentration at half of the fitted maximal effect; nearly all actives have a fitted effect of over 55% in size
Target sequence (P10636 561-689 P618L limits assumed): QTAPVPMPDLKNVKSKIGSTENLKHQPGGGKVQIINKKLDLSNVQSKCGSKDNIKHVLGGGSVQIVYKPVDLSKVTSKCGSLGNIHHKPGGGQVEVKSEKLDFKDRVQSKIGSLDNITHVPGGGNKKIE
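FP of Alexa 594-tau after heparin (20 uM) induction. Substrate: human K18 P301L, 15 uM unlabeled, 0.24 uM labeled. Buffer 100 mM sodium acetate pH 7. 6 hr, 37 C.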
KDM4E inh = qHTS Assay for Inhibitors of Human Jumonji Domain Containing 2E (JMJD2E); 230,000 tested, 1.6% active; AID 2147, 2009; JMJD2E catalytic domain, FDH-coupled NADH fluorescence (FDH is formaldehyde dehydrogenase); Lysine-specific demethylase 4E (Homo sapiens), B2RXH2; Potency, µM (highest dose often 57.1 µM), for the others: top-dose activity change, negative = inhibition, most hits filed as inhibitors; active means well fitted inhibition curve with a large enough effect, not every such curve was filed as active; inconclusive means small, poorly fitted or top-dose-only effect, or another doubt; inactive means no such curve, though single readings can be large or run the other way;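 further: potency means the concentration at half of the fitted maximal effect; 0% = wells with enzyme and -100% = buffer wells without enzyme; nearly all actives have a fitted effect of over 50% in size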
Target sequence (B2RXH2 1-337 limits assumed): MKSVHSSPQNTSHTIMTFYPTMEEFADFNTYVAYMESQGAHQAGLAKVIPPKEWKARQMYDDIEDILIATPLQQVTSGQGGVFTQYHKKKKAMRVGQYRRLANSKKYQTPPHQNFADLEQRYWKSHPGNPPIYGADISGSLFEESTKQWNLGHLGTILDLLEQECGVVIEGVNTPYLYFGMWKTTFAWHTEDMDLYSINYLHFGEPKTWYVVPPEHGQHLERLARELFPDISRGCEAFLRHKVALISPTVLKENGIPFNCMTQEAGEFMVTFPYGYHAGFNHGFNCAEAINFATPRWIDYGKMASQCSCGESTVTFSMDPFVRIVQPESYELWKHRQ
Tau ThT inhib = qHTS for Inhibitors of Tau Fibril Formation, Thioflavin T Binding | Microtubule-associated protein tau (Homo sapiens), P10636 | recombinant tau K18 P301L, heparin-induced fibrillization, ThT fluorescence | Potency, µM (top dose mostly 57.4 µM), without a hit: at the highest dose activity, negative = inhibition, most hits filed as inhibitors | 270,000 tested, 2.1% active; further: potency means the concentration at half of the fitted maximal effect; nearly all actives have a fitted effect of over 55% in size
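Heparin-induced (20 uM) aggregation of recombinant human K18 P301L tau, 15 uM unlabeled with 0.24 uM labeled, pH 7 acetate buffer, 6 hr at 37 C with compound. Fibrils quantified by 30 uM ThT fluorescence after 1 hr ambient incubation.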
FBPA coupling cs = qHTS Assay for Inhibitors of Fructose-1,6-bisphosphate Aldolase from Giardia Lamblia: Coupling assay counterscreen | activity change, negative = inhibition, % at 58.2 µM, hits read low | 290,000 tested, 0.67% active | coupling enzyme system counterscreen, AmpLite Red fluorescence | AID 2472, 2010; in the data active means activity change below about -30%
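Activity here indicates interference with the coupling reaction, not aldolase inhibition. Compounds at 57.5 uM final met coupling enzymes for 10 min at RT; substrate and AmpLite Red detection followed, with a 525/598 nm fluorescence read after 20 min.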
Sfp PPTase inh = qHTS Assay for Inhibitors of Bacillus subtilis Sfp phosphopantetheinyl transferase (PPTase). 4'-phosphopantetheinyl transferase ffp (Bacillus subtilis), Q9F4F7. 310,000 tested, 3.5% active. Potency, µM, for the others: largest response in the series, negative = inhibition, hits mostly inhibitors. Biochemical Sfp PPTase activity, qHTS;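 further: the enzyme is Sfp with the accession as filed and its product quenches rhodamine fluorescence; potency means the concentration at half of the fitted maximal effect; 0% = enzyme reaction without inhibitor and -100% = no enzyme wells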
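Reaction rates are the 30-min fluorescence difference (ex 525, em 598 nm) in wells containing 15 nM Sfp, 5 uM rhodamine-CoA and 12.5 uM BHQ-2-YbbR at pH 7.6 with 10 mM MgCl2.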
Tau fluor cs = Counterscreen qHTS for Inhibitors of Tau Fibril Formation, Fluorescence Polarization. Potency, µM (titrated, usually from 57.7 µM), for inactives: top-dose activity change, negative = decrease. tau K18 P301L (four-repeat tau fragment) Alexa594 fluorescence, heparin fibrillization. AID 1463, 2008. 280,000 tested, 0.93% active; further: potency means the concentration at half of the fitted maximal effect; nearly all actives have a fitted effect of over 55% in size
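Human K18 P301L tau (15 uM unlabeled plus 0.24 uM Alexa 594-labeled, final) in 100 mM sodium acetate pH 7 was mixed with compound and 20 uM heparin and incubated 6 hr at 37 C.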
Active calls of the source: *; ? = inconclusive; nt = no result shown; ! = repeats disagree; [ ] = remark or other dose. The list is not random: actives were taken first. Their share in the collection is about 5.3%. Unless noted, the call rests on the fitted dose curve; in most records, active means well fitted curve in the direction sought with a large enough effect; inconclusive means small, poorly fitted or top-dose-only effect, or another doubt; inactive means no such curve, though single readings can be large; an effect the other way counts as inactive or inconclusive. Unless noted, on the % scale 0 is the no-effect control and ±100 the full control effect.

SMILES	Tau fibril FP	KDM4E inh	Tau ThT inhib	FBPA coupling cs	Sfp PPTase inh	Tau fluor cs
CC1CC(C)CN(C(=O)c2nn(C)c3c2CSc2ccccc2-3)C1 (centres undefined)	nt	nt	nt	1.9	-8.0%	nt
CCOc1ccc(S(=O)(=O)NCCCl)cc1	-1.4%	-0.2%	-8.7%	-1.5	-0.6%	-7.8%
O=C(Cn1c(=O)n2nc(-c3ccccc3)nc2c2ccccc21)Nc1ccccc1C(F)(F)F	-19.8%	nt	4.4%	nt	nt	-1.3%
C/C(=N\Nc1nccnc1Cl)c1ccc(F)cc1	8.1%	-22.3%	2.3%	-1.7	22.4µM*	-4.6%
COc1ccc(NC(=O)[C@@H]2[C@@H]3C(=O)N(C4CCCCC4)C(=O)[C@@H]3C3c4ccccc4C=CN32)cc1 (some centres undefined)	-4.2%	11.4%	?	-30.6*	2.5%	-24.9%
CC(=O)c1cc(CC(=O)N2CCc3c([nH]c4ccccc34)C2c2ccccn2)cs1 (centres undefined)	-5.7%	?	-15.4%	5.1	20µM*	-22.2%
COc1ccc(C[C@@H]2CN3C(=NC[C@@H]3Cc3ccc(O)cc3)N2C[C@H](C)NC(=O)CCC2CCCCC2)cc1	-0.1%	-9.4%	-6.6%	3.9	79.4µM*	-12.6%
CCOC(=O)COc1ccc2c(C#N)c3ccccn3c2c1	4.6%	5.1%	-9.6%	-60.4*	-20.3%	-22.1%
COc1ccc(Cl)cc1NC(=O)c1nn(-c2ccc(C)cc2)c(=O)n(C)c1=O	-6.5%	nt	7.1%	nt	nt	3.7%
CN(C)CCNc1ncnc2c1sc1nc(-c3ccccc3)c3c(c12)CCCC3	?	?	?	-5.9	35.5µM*	-4.9%
N#Cc1ccc(Oc2nc(C#N)cc(-c3ccccc3)n2)cc1	-8.2%	?	-10.5%	-1.6	39.8µM*	-13.0%
CCCCN1C(=O)C(=O)N(CC(=O)N2N=C3/C(=C/c4ccco4)CCCC3C2c2ccco2)C1=O (centres undefined)	-7.2%	-5.1%	-4.7%	0.3	44.7µM*	-8.1%
O=C(CSc1nnc(-c2cccnc2)n1Cc1ccco1)N1CCc2ccccc21	-0.1%	-1.5%	8.7%	0.3	20µM*	-0.4%
O=C(/C=C/c1ccco1)Nc1cc(Cl)ccc1C(=O)O	?	1.2%	?	-10.8	56.2µM*	-11.3%
O=C(CSc1ccc(-c2ccco2)nn1)NC1CCCC1	1.4%	?	-11.6%	-1.5	-20.1%	-7.5%
CCCn1c(-c2ccc(F)cc2)nc2c(NCCCCN(C)C)nc(C)nc21	0.4%	?	4.7%	4.0	23.0%	-0.3%
CCOC(=O)c1sc(=S)n(-c2ccccc2Cl)c1SC	-2.1%	-1.1%	-13.9%	-1.0	0.5%	-17.4%
CCCCCCn1c(SCC(=O)OC)nc2c1c(=O)[nH]c(=O)n2C	-1.8%	2.3%	-4.0%	-3.0	15.8µM*	10.1%
CCN(CC(=O)NC(=O)NCc1ccco1)Cc1nc2ccccc2c(=O)[nH]1	-13.0%	-21.3%	?	-6.8	50.1µM*	4.0%
CCCCOCC(O)CCc1n[nH]c(=S)n1-c1ccccc1 (centres undefined)	-3.5%	0.3%	-6.7%	6.5	?	-0.5%
CO[C@@H]1COC(=O)C/C=C\[C@@H](C)COC(=O)[C@H](Cc2ccccc2)NC(=O)C/C=C\[C@H]1C	-1.1%[11.6 µM]	nt	-5.2%[11.5 µM]	2.6	13.3%	-6.4%[11.6 µM]
COc1ccc2oc(=O)c(-c3csc(Nc4ccc(O)cc4)n3)cc2c1	-15.1%	-2.0%	2.24µM*	-5.1	25.1µM*	3.16µM*[quencher]
Cc1nc(Nc2nc3ccccc3o2)nc(C)c1C	10.1%	10.5%	?	0.9	7.9%	3.0%
O=S(=O)(c1ccccc1)n1nc(-c2ccco2)nc1NCc1ccccc1	-8.1%	nt	-2.3%	nt	nt	?
O=C(O)CCCNC(=O)/C=C/c1ccco1	?	?	?	-0.4	12.6µM*	-14.3%
SMILES	Tau fibril FP	KDM4E inh	Tau ThT inhib	FBPA coupling cs	Sfp PPTase inh	Tau fluor cs
CC1CCN(S(=O)(=O)c2cc(C(=O)NCc3ccc(F)cc3)n(C)c2)CC1	1.4%	nt	-2.2%	nt	nt	-13.6%
O=[N+]([O-])c1ccc(O)c(-c2ccnc3cc(-c4ccccc4)nn23)c1	-4.0%	nt	?	nt	nt	-28.5%
O=C(CNc1ccc2ccccc2c1)N/N=C/c1cc2ccccc2nc1Cl	-1.2%	?	?	-13.0	-22.7%	12.6µM*[quencher]
CN1CCN(CCCNC(=O)c2ccc(/C=C3\Sc4ccccc4N(Cc4ccc(F)cc4)C3=O)cc2)CC1	?	?	?	-0.4	44.7µM*	-19.0%
C#CCCOC(=O)N1C2=NC(C(=O)OC)=C(C(=O)OC)[C@@H]3N(CC#CC)c4ccccc4[C@]23C[C@H]1C(=O)OC	-0.4%[11.6 µM]	4.3%[11.4 µM]	-4.1%[11.5 µM]	1.3	15.1%	-4.5%[11.6 µM]
CC12C=C(/C=C/c3ccc(F)cc3)C(C)(C1)C(c1ccc(F)cc1)CC2=O (centres undefined)	6.4%[11.6 µM]	nt	-15.5%[11.5 µM]	0.4	?	-18.4%[11.6 µM]
O=C(/C=C/c1ccccc1)NC(=O)c1ccccc1O	4.5%	7.1%	?	4.3	12.1%	?
COc1ccccc1/C=N/NC(=O)CCSc1ccccc1	1.9%	-0.2%	-11.2%	-33.3*	-3.2%	-14.7%
Cc1cc(C)c[n+](-c2[nH]c(=O)sc2/C=N/N=C(\N)[S-])c1	-9.1%	-13.8%	-7.0%	2.0	25.1µM*	3.0%
CCn1c(O)c(C=C2N=c3ccccc3=N2)sc1=S	1.1%	-6.8%	-17.3%	4.4	6.3%	-11.9%
O=C(N/N=C/c1ccc(N2CCOCC2)cc1)c1ccccn1	-2.7%	-4.4%	14.1µM*	-0.8	?	-16.9%
CCCC[C@]12Cc3cc(C#N)ccc3C(O1)c1c(cc(-c3ccccc3)oc1=O)O2	nt	nt	nt	0.6	3.3%	nt
O=C(CNC(=O)c1ccc(F)cc1)N/N=C/c1cc(Br)ccc1OC(=O)/C=C/c1ccco1	-11.4%	-14.8%	-4.0%	-3.6	25.1µM*	-22.9%
